Measured values: PubChem BioAssay AID686978 (National Center for Advancing Translational Sciences (NCATS), 2013)
Values joined by “and” are separate entries in the source; they are usually repeats but may differ in a detail not shown here. Equal entries are not always repeated. Out of some 420,000 compounds screened, about 64,000 (15%) were called active. About 27% were inconclusive and are not listed. Only a sample is shown. Values without a mark were called inactive. Calls come from the whole dose curve; as a rule, active = well fitted inhibition curve with a large enough effect; inconclusive = small, poorly fitted or top-dose-only effect; inactive = flat fitted curve, though single readings scatter.

test: qHTS for Inhibitors of human tyrosyl-DNA phosphodiesterase 1 (TDP1): qHTS in cells in absence of CPT; conditions: DT40 Tdp1-/- hTDP1 cells, no CPT, ATP luminescence, 48 h; activity change, negative = growth inhibition: at 46.2 µM (top of the series); note: nearly all actives have a fitted effect of over 55% in size
Outline: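 Cells were dispensed at 400 per well, compounds added by pin tool, plates incubated ≥48 hr at 37 °C, then CellTiter-Glo added for 30 min at room temperature before luminescence reading. Line: DT40 Tdp1-/- complemented with hTDP1; camptothecin omitted.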
% is set by controls: 0 for no effect and ±100 for the full control effect; potency is the fitted concentration of half-maximal effect.

| Compound | activity change, negative = growth inhibition [%] | Potency |
| --- | --- | --- |
| COc1cc(C(=S)NC2CCCCC2)ccc1O | -18.8 | – |
| O=C(Nc1ccccc1C(F)(F)F)c1nc(S(=O)(=O)Cc2ccccc2F)ncc1Cl | – | 0.708 µM (active) |
| CCCCc1cc2c(s1)CCCC/C2=N/O | -9.17 | – |
| CCn1nc(C)c(NC(=O)/C=C/c2ccc(OC)c(COc3ccc(Br)cc3)c2)c1C | – | 20.6 µM (active) |
| CCCCNC(=O)C[C@@H]1C[C@@]2(C(=O)OCC)CCC=C2N(Cc2cccc3ccccc23)C1=O | – | 16.4 µM (active) |
| OCCN1CCN(C(=S)c2ccc(-c3ccccc3)cc2)CC1 | -17.2 | – |
| CNc1ccc(NC(C)=O)cc1[N+](=O)[O-] | -0.228 | – |
| O=C(NC1(C(F)(F)F)N=C2SCCN2C1=O)c1ccco1 (stereo not given) | -16.8 | – |
| CC1=NNC(=O)C1CC(=O)N/N=C/c1ccncc1 (stereo not given) | 3.01 | – |
| C#CCNc1ccc(C(=O)OCC)cc1 | -31.1 | – |
| CCC(c1nnnn1C1CCCC1)N(Cc1cccs1)Cc1cc2cccc(C)c2[nH]c1=O (stereo not given) | – | 18.4 µM (active) |
| O=C(O)c1ccccc1-c1ccccc1C(=O)NCCc1ccccc1 | -3.96 | – |
| COc1ccc(-c2[nH]c3c(c2-c2c(-n4cccc4)n(C)c(=O)n(C)c2=O)c(=O)n(C)c(=O)n3C)cc1 | -7.33 | – |
| COc1ccc(-c2noc(CSc3ccc(C)cc3)n2)cc1 | -33.9 | – |
| O=C(Nc1ccc(S(=O)(=O)N2CCOCC2)cc1)c1ccc2ncsc2c1 | 2.34 | – |
| CCCCCN1CC(O)=C(c2ccccc2)C1=N | -23.7 | – |
| Cc1ccccc1NC(=O)NCC1CCN(Cc2cccc(Cl)c2)CC1 | 0.533 | – |
| O=C(Oc1cccc(NC2=NS(=O)(=O)c3ccccc32)c1)c1ccncc1 | -0.45 | – |
| Cc1sc2nc(CSCC(=O)Nc3c(Cl)cccc3Cl)[nH]c(=O)c2c1C | – | 9.2 µM (active) |
| COc1cccc(CNC(=O)CCC(=O)N2CC3CCCN3c3ccccc32)c1 (stereo not given) | – | 16.4 µM (active) |
| COc1cc(OC)cc(C(=O)NNC(=O)CCOc2ccccc2OC)c1 | 17.1 | – |
| Cc1cccc(C(C)C)c1NC(=O)COC(=O)C1CC(=O)N(Cc2ccccc2)C1 (stereo not given) | -25.4 | – |
| CCn1c(=O)cc(O)c2ccccc21 | -9.55 | – |
| NC1=NC2(CCCCC2)N(c2ccc(F)cc2F)C(N)=N1 | -19.6 | – |

| Compound | activity change, negative = growth inhibition [%] | Potency |
| --- | --- | --- |
| CCOc1ccc(N2CC(C(=O)NCc3ccccn3)CC2=O)cc1 (stereo not given) | -0.987 | – |
| COc1ccc2[nH]cc(CCNc3ncnc4ccc(-c5ccc(C(=O)N(C)C)cc5)cc34)c2c1 | – | 9.2 µM (active) |
| Clc1ccc(CSc2nnc(/C=C/c3ccccc3)o2)c(Cl)c1 | 4.1 | – |
| CC(=O)c1cccc(NC(=O)Nc2ccc(C)cc2)c1 | -22.1 | – |
| Cc1cccc(C)c1Nc1c(-c2ccccc2O)nc2ncccn12 | – | 18.4 µM (active) and 23.1 µM (active) |
| OCc1nc(CO)n(Cc2ccccc2)n1 | -1.88 | – |
| CCC(C)NC(=O)C1CCC(=O)N1Cc1ccc(C)cc1 (stereo not given) | 4.13 | – |
| C#CCOCCOCCOCCNc1nc(N2CCN(C(=O)[C@H](CCCCN)n3cc(CCC(=O)O)nn3)CC2)nc(N2CCN(C(=O)[C@H](CCCCN)n3cc(CC(C)O)nn3)CC2)n1 (stereo not given in full) | -2.49 | – |
| Cc1nc(-c2ccc([N+](=O)[O-])cc2)c(-c2ccccc2)o1 | -27.8 | – |
| O=C(c1ccco1)N1CCN(C(=O)c2cc(-c3ccccc3F)no2)CC1 | -5.39 | – |
| COc1ccccc1OCCNC(=O)C(CCSC)NC(=O)COc1ccccc1 (stereo not given) | 12.3 | – |
| COc1ccccc1C(=O)NC(=O)COC(=O)c1ccco1 | -4.23 | – |
| O=C(O)CCCn1c(=O)c2cccn2c2ccc(F)cc21 | – | 7.31 µM (active) |
| CN(Cc1ccccc1)S(=O)(=O)c1nnc(NC(=O)c2ccccc2F)s1 | -2.67 | – |
| Cc1ccccc1N1CCN(CCCOc2ccc3c(C)cc(=O)oc3c2)CC1 | – | 16.4 µM (active) |
| O=C(CCCOc1ccccc1)NNC(=O)c1ccc(Cl)cc1 | 5.41 | – |
| CCOC(=O)N1CCc2c(sc3c2c(=O)n(Cc2ccccc2)c(=O)n3CC(=O)Nc2cccc(C)c2)C1 | -10 | – |
| Cc1ccc(SCC(=O)NC(=O)NCc2ccco2)c(C)c1 | -15.3 | – |
| COc1ccc(-c2nc(Cn3c(=O)cc(C)c4c(C)nn(-c5ccccc5)c43)c(C)o2)cc1OC | 5.82 | – |
| CC(Oc1ccccc1F)C(=O)NN (stereo not given) | -2.53 | – |
| O=C(Cc1ccccc1)NCc1ccc(F)cc1 | 5.8 | – |
| O=C(Nc1cccc(Cl)c1)c1cc([N+](=O)[O-])ccc1N1CCN(CCO)CC1 | -10.6 | – |
| Cc1n[nH]c(=O)c2c(NC(=O)CSc3ccccc3F)oc(C)c12 | -3.84 | – |
| Cc1sc2ncn(CC(=O)NCCCC(=O)NCc3ccc(F)cc3)c(=O)c2c1C | -8.84 | – |

| Compound | activity change, negative = growth inhibition [%] | Potency |
| --- | --- | --- |
| CCn1c(CNC(=O)c2ccccc2)nnc1SCC(=O)N1CCN(c2ccccc2)CC1 | -18.4 | – |
| COc1ccccc1NC(=O)c1oc2ccccc2c1NC(=O)COc1ccccc1OC | -16.2 | – |
| O=C(Nc1cccc(NC(=O)c2ccco2)c1)c1cnccn1 | -18.8 | – |
| CCCn1c(SCC(=O)c2ccc3c(c2)OCCO3)nnc1C(C)C | – | 20.6 µM (active) |
| CN1CCN(c2ccc(S(=O)(=O)N3CCOCC3)cc2NC(=O)CCc2ccccc2)CC1 | 10.5 | – |
| CC(C(=O)N1CCN(c2ccccc2F)CC1)c1ccc([N+](=O)[O-])cc1 (stereo not given) | -28.8 | – |
| O=C(Nc1ccccc1)N1CCN(Cc2ccccc2)CC1 | -9.74 | – |
| CC1CCCN(c2csc3ccc(F)cc3c2=O)C1 (stereo not given) | -5.98 | – |
| CCOc1ncccc1C(=O)N(C)CC(=O)Nc1ccc(F)cc1 | -0.0857 | – |
| CC(=O)c1ccc(NC(=O)N[C@@H](Cc2ccccc2)C(=O)O)cc1 | -2.61 | – |
| O=C1CCCCN1CCCC(=O)N1CCCC(Nc2ccc(F)cc2)C1 (stereo not given) | -24.8 | – |
| CN(C)C(=O)c1cccc(-c2cnc3c(NC=O)cc(-c4ccc(F)cc4)cn23)c1 | – | 6.51 µM (active) |
| OC(COCCC12CC3CC(CC(C3)C1)C2)CN1CCCCC1 (stereo not given) | – | 16.4 µM (active) |
| CCn1c(SC(C)C(=O)Nc2ccc(N3CCOCC3)cc2)nnc1-c1ccco1 (stereo not given) | -4.59 | – |
| COc1ccc(OC)c(/C=N/NC(=O)c2ccc[n+](CC(=O)c3ccccc3)c2)c1 | -16 | – |
| COc1ccc(CNC(=O)CCC(=O)Nc2nnc(C(C)C)s2)cc1 | -8.65 | – |
| CC1CCN(c2ccc(S(=O)(=O)Nc3cc(C(=O)O)cc(C(=O)O)c3)cc2[N+](=O)[O-])CC1 | 4.27 | – |
| CN(C)Cc1c(C(=O)N/N=C/c2ccccc2OCc2ccc(F)cc2)nnn1-c1nonc1N | 7.5 | – |
| CCC(C)c1ccc(NC(=O)COC(=O)C2CCCC2)cc1 (stereo not given) | -2.83 | – |
| O=C(CSc1nnc(-c2ccncc2)n1-c1ccc(Cl)cc1)Nc1ccc(C(=O)O)cc1 | -9.17 | – |
| N#Cc1cccc(OC(=O)c2ccc3c(=O)n4c(nc3c2)CCC4)c1 | -17.1 | – |
| CCOc1ccc(-c2nc(C)sc2CC(=O)O)cc1 | -5.66 | – |
